Out of some 5,500 compounds screened, about 2,000 (36%) were called active. Not shown: some 18% with an inconclusive outcome. Cut-off read from the data, not from the text of the source: active = normalized growth mostly below about 0.91 (no sharp cut-off); inconclusive = no clear call, values can overlap the other calls; inactive = mostly above about 0.92. The list shows a part of the results.
Test: chemical genetic growth profiling, strain panel (AID 1159580);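 note: tested at 20 µM; growth read once vehicle control cultures reached saturation at 30 °C; 1 = growth at the plate median or of vehicle wells; lower values mean less growth of the strain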
Conditions: growth OD

Measured: normalized growth

CC[C@H](CCC(C)[C@H]1CCC2C3CCC4C[C@@H](O)CC[C@]4(C)C3CC[C@@]21C)C(C)C (stereo partly drawn)
inactive: S. cerevisiae deletion strains, locus YKL009W, strain mrt4, active compounds read low 1.02 | S. cerevisiae deletion strains, locus YKL068W, active compounds read low 1.01 | S. cerevisiae deletion strains, locus YKL085W, strain MDH1 (second series), active compounds read low 1.01 | S. cerevisiae deletion strains, locus YKL085W, strain MDH1, active compounds read low 1.01 | S. cerevisiae deletion strains, locus YKL160W, strain elf1, active compounds read low 1.02 | S. cerevisiae deletion strains, locus YKR001C, strain vps1, active compounds read low 1.04 | S. cerevisiae deletion strains, locus YKR026C, strain gcn3, active compounds read low 0.988 | S. cerevisiae deletion strains, locus YKR091W, strain srl3, active compounds read low 0.992 | S. cerevisiae deletion strains, locus YLL001W, strain dnm1, active compounds read low 1.01 | S. cerevisiae deletion strains, locus YLL026W, active compounds read low 0.991 | S. cerevisiae deletion strains, locus YLL041C, strain sdh2, active compounds read low 0.969 | S. cerevisiae deletion strains, locus YLR027C, strain aat2, active compounds read low 0.987 | S. cerevisiae deletion strains, locus YLR039C, strain RIC1, active compounds read low 0.995 | S. cerevisiae deletion strains, locus YLR058C, strain SHM2, active compounds read low 1.01 | S. cerevisiae deletion strains, locus YLR102C, strain apc9, active compounds read low 1.01 | S. cerevisiae deletion strains, locus YLR113W, strain HOG1, active compounds read low 0.991 | S. cerevisiae deletion strains, locus YLR221C, strain rsa3, active compounds read low 1.03 | S. cerevisiae deletion strains, locus YLR258W, strain gsy2, active compounds read low 0.988 | S. cerevisiae deletion strains, locus YLR262C, strain YPT6 (second series), active compounds read low 0.97 | S. cerevisiae deletion strains, locus YLR262C, strain YPT6, active compounds read low 1.02 | S. cerevisiae deletion strains, locus YLR268W, strain sec22, active compounds read low 1.02 | S. cerevisiae deletion strains, locus YLR320W, strain mms22, active compounds read low 1.02 | S. cerevisiae deletion strains, locus YLR330W, strain CHS5, active compounds read low 1.01 | S. cerevisiae deletion strains, locus YLR342W, strain FKS1 (second series), active compounds read low 1.01 | S. cerevisiae deletion strains, locus YLR342W, strain FKS1, active compounds read low 0.978 | S. cerevisiae deletion strains, locus YLR357W, strain rsc2, active compounds read low 0.98 | S. cerevisiae deletion strains, locus YLR370C, strain arc18, active compounds read low 0.98 | S. cerevisiae deletion strains, locus YLR371W, strain rom2, active compounds read low 1.01 | S. cerevisiae deletion strains, locus YLR384C, strain iki3, active compounds read low 0.986 | S. cerevisiae deletion strains, locus YLR418C, strain cdc73, active compounds read low 1 | S. cerevisiae deletion strains, locus YML016C, strain PPZ1, active compounds read low 1.01 | S. cerevisiae deletion strains, locus YML032C, strain rad52, active compounds read low 1.01 | S. cerevisiae deletion strains, locus YML120C, strain ndi1, active compounds read low 0.989 | S. cerevisiae deletion strains, locus YML124C, strain tub3, active compounds read low 1.01 | S. cerevisiae deletion strains, locus YMR058W, strain fet3, active compounds read low 0.967 | S. cerevisiae deletion strains, locus YMR078C, strain ctf18, active compounds read low 1.01 | S. cerevisiae deletion strains, locus YMR125W, strain sto1, active compounds read low 0.969 | S. cerevisiae deletion strains, locus YMR129W, active compounds read low 0.982 | S. cerevisiae deletion strains, locus YMR205C, strain PFK2, active compounds read low 1.01 | S. cerevisiae deletion strains, locus YMR223W, strain ubp8, active compounds read low 0.988 | S. cerevisiae deletion strains, locus YMR231W, strain pep5, active compounds read low 0.975 | S. cerevisiae deletion strains, locus YMR263W, strain SAP30, active compounds read low 1.01 | S. cerevisiae deletion strains, locus YMR307W, strain GAS1, active compounds read low 0.973 | S. cerevisiae deletion strains, locus YNL067W, strain RPL9B, active compounds read low 1 | S. cerevisiae deletion strains, locus YNL071W, strain lat1, active compounds read low 0.974 | S. cerevisiae deletion strains, locus YNL153C, strain GIM3, active compounds read low 1 | S. cerevisiae deletion strains, locus YNL183C, strain NPR1, active compounds read low 0.974 | S. cerevisiae deletion strains, locus YNL209W, strain ssb2, active compounds read low 1 | S. cerevisiae deletion strains, locus YNL233W, strain BNI4, active compounds read low 1 | S. cerevisiae deletion strains, locus YNL248C, strain rpa49, active compounds read low 0.975 | S. cerevisiae deletion strains, locus YNL250W, strain rad50, active compounds read low 1 | S. cerevisiae deletion strains, locus YNL271C, strain bni1, active compounds read low 1.01 | S. cerevisiae deletion strains, locus YNL298W, strain CLA4, active compounds read low 1.02 | S. cerevisiae deletion strains, locus YNL307C, strain MCK1, active compounds read low 1.01 | S. cerevisiae deletion strains, locus YNL322C, strain KRE1 (second series), active compounds read low 0.982 | S. cerevisiae deletion strains, locus YNL322C, strain KRE1, active compounds read low 1 | S. cerevisiae deletion strains, locus YNR049C, strain mso1, active compounds read low 0.984 | S. cerevisiae deletion strains, locus YNR052C, strain pop2, active compounds read low 1.02 | S. cerevisiae deletion strains, locus YOL012C, strain htz1 0.67 | S. cerevisiae deletion strains, locus YOL147C, strain pex11, active compounds read low 1 | S. cerevisiae deletion strains, locus YOR001W, strain rrp6, active compounds read low 0.949 | S. cerevisiae deletion strains, locus YOR061W, strain CKA2, active compounds read low 1.02 | S. cerevisiae deletion strains, locus YOR069W, strain VPS5, active compounds read low 1.01 | S. cerevisiae deletion strains, locus YOR070C, strain gyp1, active compounds read low 1.02 | S. cerevisiae deletion strains, locus YOR080W, strain dia2, active compounds read low 0.988 | S. cerevisiae deletion strains, locus YOR083W, strain WHI5, active compounds read low 1.03 | S. cerevisiae deletion strains, locus YOR106W, strain vam3, active compounds read low 0.998 | S. cerevisiae deletion strains, locus YOR136W, strain idh2, active compounds read low 1.01 | S. cerevisiae deletion strains, locus YOR144C, strain elg1, active compounds read low 1.01 | S. cerevisiae deletion strains, locus YOR184W, strain ser1, active compounds read low 1.02 | S. cerevisiae deletion strains, locus YOR231W, strain MKK1, active compounds read low 1.01 | S. cerevisiae deletion strains, locus YOR265W, strain rbl2, active compounds read low 1.02 | S. cerevisiae deletion strains, locus YOR270C, strain vph1, active compounds read low 0.979 | S. cerevisiae deletion strains, locus YOR290C, strain snf2, active compounds read low 0.995 | S. cerevisiae deletion strains, locus YOR316C, strain cot1, active compounds read low 1.01 | S. cerevisiae deletion strains, locus YPL051W, strain arl3, active compounds read low 0.995 | S. cerevisiae deletion strains, locus YPL055C, strain LGE1, active compounds read low 1 | S. cerevisiae deletion strains, locus YPL078C, strain atp4, active compounds read low 0.989 | S. cerevisiae deletion strains, locus YPL106C, strain sse1, active compounds read low 0.994 | S. cerevisiae deletion strains, locus YPL240C, strain hsp82, active compounds read low 0.987 | S. cerevisiae deletion strains, locus YPL241C, strain CIN2, active compounds read low 1 | S. cerevisiae deletion strains, locus YPL256C, strain CLN2, active compounds read low 1.02 | S. cerevisiae deletion strains, locus YPR119W, strain clb2, active compounds read low 1.01 | S. cerevisiae deletion strains, locus YPR141C, strain kar3, active compounds read low 1.01 | S. cerevisiae deletion strains, locus YPR163C, strain tif3, active compounds read low 1.01 | S. cerevisiae deletion strains, locus YPR167C, strain met16, active compounds read low 1 | S. cerevisiae deletion strains, strain wtn01, active compounds read low 1.02 | S. cerevisiae strains, strain wild type, active compounds read low 1.01

Reference: PubChem BioAssay AID1159580 (chemical genetic matrix, 2015)
